Assay outcomes from PubChem.
The list is not random: actives were taken first. Their share in the collection is about 10%.
BAZ2B inh: qHTS Assay for Inhibitors of BAZ2B | Bromodomain adjacent to zinc finger domain protein 2B (Homo sapiens), Q9UIF8 | AlphaScreen BAZ2B-H3K14Ac peptide displacement | actives 4.4% (n = 360,000) | Potency, µM (series often up to 114 µM), hits mostly inhibitors; further: nearly all actives have a fitted effect of over 60% in size
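Complex of BAZ2B and biotin-H3K14Ac (50 nM apiece) forms over 30 min at RT, then faces library compounds up to 110 uM for another 30 min; AlphaScreen beads added, 20 min dark incubation, luminescence read.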
HP1b binding inh: HTS for Inhibitors of HP1-beta Chromodomain Interactions with Methylated Histone Tails; Chromobox protein homolog 1 (Homo sapiens), P83916; AlphaScreen HP1-beta / biotin-H3K9me3 peptide binding; Potency, µM (top dose mostly 114 µM), actives largely listed as inhibitors; actives 0.56% (n = 390,000); further: nearly all actives have a fitted effect of over 70% in size
Target sequence (P83916 whole entry, looked up): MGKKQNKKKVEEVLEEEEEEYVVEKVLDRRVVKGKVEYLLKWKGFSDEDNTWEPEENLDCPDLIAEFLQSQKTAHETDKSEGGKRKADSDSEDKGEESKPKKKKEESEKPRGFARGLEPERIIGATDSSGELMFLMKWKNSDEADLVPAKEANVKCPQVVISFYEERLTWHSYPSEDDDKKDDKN
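HP1-beta protein (50 nM final) preincubated 30 min at room temperature with biotinylated H3(1-18)K9me3 peptide (50 nM) in PBS pH 7.4, 0.01% Tween-20, then compound added for 30 min. AlphaScreen streptavidin donor/nickel chelate acceptor beads (10 ug/mL final), 30 min dark, luminescence read.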
G9a block: qHTS Assay for Inhibitors of Histone Lysine Methyltransferase G9a. Histone-lysine N-methyltransferase EHMT2 (Homo sapiens), Q96KQ7. G9a H3K9 monomethylation, AlphaScreen, 2 h. Potency, µM (highest dose often 102 µM), most hits filed as inhibitors. actives 8.8% (n = 350,000). AID 504332, 2011; further: nearly all actives have a fitted effect of over 75% in size
Target sequence (Q96KQ7 913-1193 limits assumed): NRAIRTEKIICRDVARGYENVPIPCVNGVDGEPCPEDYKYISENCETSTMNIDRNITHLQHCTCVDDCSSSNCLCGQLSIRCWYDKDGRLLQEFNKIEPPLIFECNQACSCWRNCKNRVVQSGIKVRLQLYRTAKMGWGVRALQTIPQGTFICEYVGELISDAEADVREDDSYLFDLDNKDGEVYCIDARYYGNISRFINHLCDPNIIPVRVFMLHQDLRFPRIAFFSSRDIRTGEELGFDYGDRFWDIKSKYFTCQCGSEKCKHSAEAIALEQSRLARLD
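G9a (20 nM) preincubated 15 min RT with compounds, then 500 nM biotinylated H3K9 peptide and 20 uM SAM added; 2 h RT reaction. Monomethyl-H3K9 product detected by AlphaScreen with anti-H3K9me1 antibody, streptavidin donor and anti-rabbit IgG acceptor beads.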
CtBP-E1A blk: qHTS Assay for Inhibitors of the CtBP/E1A Interaction; AlphaScreen GST-E1A/His-CtBP binding, 1536-well; stronger effect = lower value; actives 0.49% (n = 340,000); CtBP / adenovirus E1A interaction (AlphaScreen); activity change, % (concentration not given with the values); in the data active means activity change below about -65%; inconclusive means mostly about -30% to -63%
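GST-E1A and His-tagged CtBP (125 nM each as 5X stock) were preincubated with pin-transferred compound for 2 h at 37 °C in the dark, then glutathione donor and nickel acceptor beads were added for 1 h before AlphaScreen reading.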
JMJD2A Tudor: qHTS Assay for Inhibitors of JMJD2A-Tudor Domain. Lysine-specific demethylase 4A (Homo sapiens), O75164. Potency, µM (titrated, usually from 114 µM), usual class: inhibitors. actives 4.4% (n = 390,000). AlphaScreen JMJD2A-Tudor / H3K4me3 peptide binding. AID 504339, 2011; further: nearly all actives have a fitted effect of over 50% in size
Six1-Eya2 inh: qHTS Assay for Inhibitors of the Six1/Eya2 Interaction. Homeobox protein SIX1 (Homo sapiens) + Protein phosphatase EYA2 (Homo sapiens), …. AlphaScreen GST-Six1/His-Eya2 binding, biochemical; stronger effect = lower value. activity change, % (concentration not given with the values). actives 0.56% (n = 360,000). AID 651725, 2012; in the data active means activity change below about -65%; inconclusive means mostly about -30% to -63%
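GST-Six1 + His-Eya2 (5X stock: 250/500 nM); Tris pH 8.0, 300 mM NaCl, 0.05% BSA, 0.02% Tween 20; GSH donor/Ni acceptor beads; 1 h 37 °C dark; AlphaScreen readout.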
Numbers stand for hits; - = inactive; ? = inconclusive; . = no result given; ! = a repeat was not active; [ ] = remark or other dose. Unless noted, the call rests on the fitted dose curve; in most records, active means well fitted inhibition curve with a large enough effect; inconclusive means small, poorly fitted or top-dose-only effect; inactive means no such curve, though single readings can be large or run the other way.

SMILES | BAZ2B inh | HP1b binding inh | G9a block | CtBP-E1A blk | JMJD2A Tudor | Six1-Eya2 inh
C=CCOc1ccc2c(=O)n(C)c3ccccc3c2c1 | . | - | . | . | - | .
COc1ccc(-n2c(=O)c3c4c(sc3n(CC(=O)Nc3cc(C)[nH]n3)c2=O)CCC4)c(OC)c1 | . | - | ? | . | 89µM | -
COc1ccc(N=C(C)C2=C(O)CSC2=O)cc1 | - | - | 40µM | - | - | -
Cc1cccc(C(=O)Nc2sc3c(c2C(=O)O)CCCC3)c1 | - | ? | ? | - | ? | -
CCN1/C(=C/c2ccc3cc(C)ccc3[n+]2CC)Sc2cc(C)ccc21 | 40µM | - | 22µM | - | ? | -
O=C(Cc1ccc(Cl)cc1)NC(=S)Nc1ccccc1N1CCOCC1 | - | - | ? | - | - | -
Cc1cc2c(cc1S(=O)(=O)Nc1cccc(C#N)c1)OCC(=O)N2 | - | - | - | . | - | .
CCOCCc1nnc(NC(=O)C(=O)c2cc(C)n(-c3cccc(Cl)c3)c2C)s1 | - | - | - | . | - | .
CCN(CC)CCOc1ccc2c(c1)C(=O)c1cc(OCCN(CC)CC)ccc1-2 | . | . | -[2.33 µM] | . | . | .
Cc1ccc(CN2CCCn3nc(C(=O)NC(C)C)cc3C2=O)cc1 | - | - | - | . | - | .
COc1ccc(OC)c(NC(=O)CCc2c(C)nn(-c3ccc(N4CCCC4)nn3)c2C)c1 | ? | - | - | . | ? | .
O=C(Nc1ccc2nccnc2c1)Nc1ccccc1Cl | - | - | ? | - | 20µM | -
Cc1ccc(/C=C2\SC(=S)N(C3CCS(=O)(=O)C3)C2=O)o1 (centres undefined) | 40µM | - | . | - | ? | -
COc1ccc2[nH]c3c(Cl)ncnc3c2c1 | - | - | - | - | - | -
COc1ccc(S(=O)(=O)N2CCCC(C(=O)NCc3ccccn3)C2)cc1 (centres undefined) | - | - | - | - | - | -
O=C(O)C(c1ccccc1)C(c1ccccc1)c1ccccc1 (centres undefined) | 50µM | - | - | - | - | -
CCN1C(=O)CS/C1=N\S(=O)(=O)c1ccc(Cl)cc1 | - | - | - | - | - | -
COc1ccc(C(C)(C)C)cc1NC(=O)C1C2C=CC(C2)C1C(=O)O (centres undefined) | - | - | 50.1µM | - | - | -
O=C(CCCn1c(=S)[nH]c2ccsc2c1=O)NCCc1ccccc1 | - | - | 10µM | . | - | -
CC(=O)c1cccc(NC(=O)c2cc(C)nc3c2c(C)nn3-c2cccc(Cl)c2C)c1 | - | - | - | . | - | .
COc1ccc(C(CC(=O)Nc2ccc(C(C)=O)cc2)N2Cc3ccccc3C2=O)cc1 (centres undefined) | - | - | - | . | - | .
COc1cc(S(=O)(=O)NCc2ccccc2Cl)ccc1-n1cnnn1 | ? | - | 12.6µM | - | - | -
CCCn1nnnc1NC(=O)c1cc(Br)ccc1OC | ? | - | 25µM | - | - | -
NC(=O)CC(NC(=O)c1ccccc1)c1ccc(N2CCN(c3ccccn3)CC2)c([N+](=O)[O-])c1 (centres undefined) | - | - | 79µM | - | - | -
CCc1ccc2c(c1)C1(NN=C(c3ccc(C)cc3)S1)C(=O)N2 (centres undefined) | 7.9µM | 18µM | 28µM | - | 50µM | -
SMILES | BAZ2B inh | HP1b binding inh | G9a block | CtBP-E1A blk | JMJD2A Tudor | Six1-Eya2 inh
CNC(=S)N1N=C(c2ccc(OC)cc2)CC1c1ccc(N(C)C)cc1 (centres undefined) | 11µM | - | . | ? | 35µM | ?
CCN(CC)C(=O)c1sc2nc(-c3cccs3)cc(-c3cccs3)c2c1N | - | - | 32µM | - | - | -
N#CC1(NC(=O)COc2ccc(S(=O)(=O)N3CCCC3)cc2[N+](=O)[O-])CCCCC1 | - | - | 14.1µM | - | - | -
COc1ccc(-c2csc(N=C(N)N)n2)cc1 | ? | - | ? | - | - | -
Cc1ccc(NC(=O)CCn2cccn2)cc1Cl | - | - | - | . | - | .
CCCn1c2ccccc2c2cnn(CC(=O)N3CCCC(C)C3)c(=O)c21 (centres undefined) | - | - | - | . | - | .
CCOCCCNC(=O)C(c1ccc(Cl)cc1)N(Cc1cccs1)C(=O)c1ccc(NC(C)=O)cc1 (centres undefined) | - | - | - | . | - | .
c1ccc(-c2noc(CN3CCN(c4ccccc4)CC3)n2)cc1 | - | - | - | - | - | -
COc1ccccc1-c1c(C)nn2c(C(F)(F)F)cc(-c3ccccc3)nc12 | ? | - | 8.91µM | . | - | .
CCOCCCn1c(SCC(=O)NCc2ccccc2)nc2c(sc3ccccc32)c1=O | - | - | - | . | - | .
Cc1cccc2nc(CSc3ccccc3N)cn12 | . | - | . | - | - | -
CC(/C=N/NC(=O)c1nnn(-c2nonc2N)c1CN(C)C)=C\c1ccco1 | - | - | 79µM | - | - | -
CCOC(=O)c1cnc2ccc(Cl)cc2c1Nc1ccc(N2CCOCC2)cc1 | 14µM | ? | 7.1µM | . | 35µM | .
CC1=C(C(=O)OCC2CCCCC2)C(c2ccc(Cl)cc2Cl)CC(=O)N1 (centres undefined) | - | - | - | . | - | .
CCc1ccc(-c2c(C)sc(NC(C)=O)c2C(N)=O)cc1 | - | - | 11.2µM | - | ? | -
Cc1ccccc1NC(=O)N1CCc2cc(S(=O)(=O)N3CCC(C)CC3)ccc21 | - | - | - | . | - | .
Cc1c(C(=O)c2ccc(F)cc2F)c2ccccn2c1CCC#N | 18µM | - | 8.9µM | - | - | -
Cc1cc(C)nc(NC(=S)Nc2ccc(F)cc2F)c1 | - | - | - | - | - | -
C=CCn1c(CSc2nc3ccccc3s2)n[nH]c1=S | - | - | 4.5µM | - | 50µM | -
COc1ccc(C2CC(c3ccccc3)=NN2c2ccc(N)cc2)cc1 (centres undefined) | 40µM | ? | 45µM | - | ? | -
Cc1c(C(=O)N(Cc2ccc(N(C)C)cc2)CC2CCCO2)oc2ccccc12 (centres undefined) | 11µM | ? | 14µM! | ? | 28µM | ?
CC1=C(C(=O)Nc2cccc(C(F)(F)F)c2)C(c2ccccc2)n2ncnc2N1 (centres undefined) | - | - | - | . | - | .
